# Several values for one entry are separate records, joined by “and”; a condition that tells them apart may be missing. Equal values may be shown once. The panel holds about 79,000 compounds, 15% with a hit somewhere; the sample as a whole holds those more often. Activity calls are given as the source filed them. Cut-off read from the data, not from the text of the source: active = growth inhibition above about 70%; inactive = the rest.
# Assay: NCI Yeast Anticancer Drug Screen. Data for the rad50 strain (AID 155);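 note: 0% = growth of vehicle-only cultures of the same strain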
# Details: S. cerevisiae rad50 strain growth inhibition; at 5.0 µM (retest, dose inferred, filed as 0.5); active compounds read high
# How it was run: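 DNA repair mutant yeast, compound exposure, growth read-out; inhibition is taken relative to vehicle.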
row,SMILES,growth inhibition
1,CN(C)c1ccc(C2CC(C)(O)Oc3cc4c(cc32)OCO4)cc1 (stereo unspecified),10% (inactive)
2,O=P(NC1CCCCC1)(OCc1ccccc1)OCc1ccccc1,8% (inactive)
3,COc1oc(C(=O)NC2CCCCC2)c(-c2ccc(Cl)cc2)c1S(=O)(=O)c1ccccc1,64% (inactive)
4,C[Si](C)(C)/C=C/CCNC(C#N)c1ccccc1 (stereo unspecified),98% (active)
5,CCOc1ccc(NC(=O)C2=C(C)NC(C)=C(C(=O)Nc3ccc(OCC)cc3)C2c2cccc([N+](=O)[O-])c2)cc1,-10% (inactive)
6,CN(C)CCOC1(Cc2ccc(F)cc2)CCC(C(C)(C)C)CC1 (stereo unspecified),4% (inactive) and -18% (inactive)
7,CC1(C)CC(=O)C(/C=N/c2nc(-c3ccccc3)cs2)=C(O)C1,-3% (inactive)
8,CC(=O)Nc1ccc2c(c1)Cc1cc(N=C3C=CC(=O)O3)ccc1-2,60% (inactive)
9,O=C1C=C(Cl)C(=O)C(c2ccc(Cl)cc2)=C1,21% (inactive)
10,CNCCCNc1c2ccccc2nc2cccc([N+](=O)[O-])c12,77% (active)
11,CCCCCCCCCCCC(O)S(=O)(=O)O (stereo unspecified),-13% (inactive)
12,CC(C)OC(=O)c1ccc(CCc2cc(O)c(Br)cc2O)cc1,27% (inactive)
13,CCc1cc(O)c(Cl)c(C)c1Cl,42% (inactive)
14,C(=Nc1ccc(-c2cc(-c3ccccc3)nc3ccc4ccccc4c23)cc1)c1ccccc1,20% (inactive)
15,CSc1nc(C)c(CCOC(C)=O)c(N=P(c2ccccc2)(c2ccccc2)c2ccccc2)n1,16% (inactive)
16,CS(=O)(=O)SCc1ccc([N+](=O)[O-])cc1,20% (inactive)
17,COC1=C(OC)C(=O)C(Sc2ccc3ccccc3c2)=CC1=O,17% (inactive)
18,COc1nc2c(c(=O)n1C)N=C(c1ccccc1)[C@H](C(CC(=O)c1ccccc1)c1ccccc1)C(c1ccccc1)N2 (stereo partly specified),65% (inactive)
19,Cc1cc(-c2cc(C)c(O)c(C(C)(C)C)c2)cc(C(C)(C)C)c1O,43% (inactive) and 15% (inactive)

row,SMILES,growth inhibition
1,Nc1cc(N)c(N=Nc2cccc3c(S(=O)(=O)O)cccc23)cc1N=Nc1cc([N+](=O)[O-])ccc1O,46% (inactive)
2,Nc1ccc(F)cc1S,16% (inactive)
3,Brc1ccccc1-c1ncc(-c2ccccc2)o1,42% (inactive)
4,COc1cc(C2SCC(=O)N2c2ccc(-c3ccc(-n4c(-c5ccccc5)nc5ccccc5c4=O)cc3)cc2)ccc1O (stereo unspecified),-11% (inactive)
5,Nc1ncnc2c1ncn2C1OC(CO)CC1O (stereo unspecified),63% (inactive) and 14% (inactive)
6,COc1cc(CSc2ccc(O)cc2)cc(O)c1O,5% (inactive)
7,CCOC(=O)C1N=[N+](c2ccccc2)C(=O)/C1=C\n1c(=S)[nH]c2ccc([N+](=O)[O-])cc21 (stereo unspecified),21% (inactive)
8,CNC(=O)OCc1c(COC(=O)NC)c2n(c1C)-c1ccc(OC)cc1CCC2,25% (inactive)
9,O=C(NNc1ccccc1)c1ccc(Cl)c(Cl)c1,4% (inactive)
10,C[C@]12CC[C@H](O)CC1=CC[C@@H]1C2CC[C@]2(C)C(=O)NC(=O)CC12 (stereo partly specified),-4% (inactive)
11,CCCC/C=C/C(C)(C(=O)OCC)C(=O)OCC,10% (inactive)
12,CCc1c(Cl)c(C)cc(O)c1Cl,38% (inactive)
13,O=C(/C=C(/c1ccccc1)N1CCCCC1)c1ccccc1,0% (inactive)
14,CCCC(=O)Oc1ccc(/C=N/NC(N)=S)nc1,-3% (inactive)
15,CCc1nc2ccc(NCCN(C)C)c3c(=O)c4ccccc4n1c23,38% (inactive)
16,Cc1sc2ccc3ccccc3c2[n+]1C,44% (inactive) and -15% (inactive)
17,COc1c(O)c(C=O)c(Br)c(C=O)c1O,16% (inactive)
18,Cc1ccc(Cl)cc1NC(=O)OCCN(C)C(=O)Nc1cc(Cl)ccc1C,57% (inactive)
19,Cc1nc2ccccc2nc1NNc1ccccc1,17% (inactive)

# Same assay, conditions: S. cerevisiae rad50 strain growth inhibition; at 11.0 µM; active compounds read high
row,SMILES,growth inhibition
1,CN(C)c1ccc(C2CC(C)(O)Oc3cc4c(cc32)OCO4)cc1 (stereo unspecified),5% (inactive)
2,O=P(NC1CCCCC1)(OCc1ccccc1)OCc1ccccc1,11% (inactive)
3,COc1oc(C(=O)NC2CCCCC2)c(-c2ccc(Cl)cc2)c1S(=O)(=O)c1ccccc1,48% (inactive)
4,C[Si](C)(C)/C=C/CCNC(C#N)c1ccccc1 (stereo unspecified),47% (inactive)
5,CCOc1ccc(NC(=O)C2=C(C)NC(C)=C(C(=O)Nc3ccc(OCC)cc3)C2c2cccc([N+](=O)[O-])c2)cc1,-1% (inactive)
6,CN(C)CCOC1(Cc2ccc(F)cc2)CCC(C(C)(C)C)CC1 (stereo unspecified),14% (inactive)
7,CC1(C)CC(=O)C(/C=N/c2nc(-c3ccccc3)cs2)=C(O)C1,-4% (inactive)
8,CC(=O)Nc1ccc2c(c1)Cc1cc(N=C3C=CC(=O)O3)ccc1-2,81% (active)
9,O=C1C=C(Cl)C(=O)C(c2ccc(Cl)cc2)=C1,44% (inactive)
10,CNCCCNc1c2ccccc2nc2cccc([N+](=O)[O-])c12,91% (active)
11,CCCCCCCCCCCC(O)S(=O)(=O)O (stereo unspecified),-2% (inactive)
12,CC(C)OC(=O)c1ccc(CCc2cc(O)c(Br)cc2O)cc1,66% (inactive)
13,CCc1cc(O)c(Cl)c(C)c1Cl,-31% (inactive)
14,C(=Nc1ccc(-c2cc(-c3ccccc3)nc3ccc4ccccc4c23)cc1)c1ccccc1,42% (inactive)
15,CSc1nc(C)c(CCOC(C)=O)c(N=P(c2ccccc2)(c2ccccc2)c2ccccc2)n1,-21% (inactive)
16,CS(=O)(=O)SCc1ccc([N+](=O)[O-])cc1,97% (active)
17,COC1=C(OC)C(=O)C(Sc2ccc3ccccc3c2)=CC1=O,19% (inactive)
18,COc1nc2c(c(=O)n1C)N=C(c1ccccc1)[C@H](C(CC(=O)c1ccccc1)c1ccccc1)C(c1ccccc1)N2 (stereo partly specified),5% (inactive)
19,Cc1cc(-c2cc(C)c(O)c(C(C)(C)C)c2)cc(C(C)(C)C)c1O,11% (inactive)

row,SMILES,growth inhibition
1,Nc1cc(N)c(N=Nc2cccc3c(S(=O)(=O)O)cccc23)cc1N=Nc1cc([N+](=O)[O-])ccc1O,8% (inactive)
2,Nc1ccc(F)cc1S,-14% (inactive)
3,Brc1ccccc1-c1ncc(-c2ccccc2)o1,24% (inactive)
4,COc1cc(C2SCC(=O)N2c2ccc(-c3ccc(-n4c(-c5ccccc5)nc5ccccc5c4=O)cc3)cc2)ccc1O (stereo unspecified),0% (inactive)
5,Nc1ncnc2c1ncn2C1OC(CO)CC1O (stereo unspecified),30% (inactive)
6,COc1cc(CSc2ccc(O)cc2)cc(O)c1O,-2% (inactive)
7,CCOC(=O)C1N=[N+](c2ccccc2)C(=O)/C1=C\n1c(=S)[nH]c2ccc([N+](=O)[O-])cc21 (stereo unspecified),-18% (inactive)
8,CNC(=O)OCc1c(COC(=O)NC)c2n(c1C)-c1ccc(OC)cc1CCC2,-43% (inactive)
9,O=C(NNc1ccccc1)c1ccc(Cl)c(Cl)c1,11% (inactive)
10,C[C@]12CC[C@H](O)CC1=CC[C@@H]1C2CC[C@]2(C)C(=O)NC(=O)CC12 (stereo partly specified),-13% (inactive)
11,CCCC/C=C/C(C)(C(=O)OCC)C(=O)OCC,-1% (inactive)
12,CCc1c(Cl)c(C)cc(O)c1Cl,-27% (inactive)
13,O=C(/C=C(/c1ccccc1)N1CCCCC1)c1ccccc1,5% (inactive)
14,CCCC(=O)Oc1ccc(/C=N/NC(N)=S)nc1,-17% (inactive)
15,CCc1nc2ccc(NCCN(C)C)c3c(=O)c4ccccc4n1c23,74% (active)
16,Cc1sc2ccc3ccccc3c2[n+]1C,12% (inactive)
17,COc1c(O)c(C=O)c(Br)c(C=O)c1O,15% (inactive)
18,Cc1ccc(Cl)cc1NC(=O)OCCN(C)C(=O)Nc1cc(Cl)ccc1C,-35% (inactive)
19,Cc1nc2ccccc2nc1NNc1ccccc1,9% (inactive)

# From PubChem BioAssay (NCI)
